Reference: the supplement of paper PMC6992640
Where a name gives a salt, the structure may show the parent alone. ± gives the standard deviation of the averaged measurements.

Experiments:
Experiment in all cases: cell viability (% of vehicle); higher = less cytotoxic
Details in all cases: 10 µM; 72 h
HCI01 = tested on: HCI01 (cells of a triple-negative basal-like breast cancer xenograft)
HCI03 = tested on: HCI03 (cells of an ER-positive luminal breast cancer xenograft)
HCI09 = tested on: HCI09 (cells of a triple-negative luminal androgen receptor type breast cancer xenograft)
HCI11 = tested on: HCI11 (cells of an ER-positive luminal breast cancer xenograft)
HCI13 = tested on: HCI13 (cells of an ER-positive luminal breast cancer xenograft)
HCI16 = tested on: HCI16 (cells of a triple-negative basal-like breast cancer xenograft)
UCD52 = tested on: UCD52 (cells of a triple-negative basal-like breast cancer xenograft)
WHIM2 = tested on: WHIM2 (cells of a triple-negative basal-like breast cancer xenograft)
WHIM30 = tested on: WHIM30 (cells of a triple-negative basal-like breast cancer xenograft)
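Further: PDX cells carrying CMV promoter-driven luciferase, viability read as total photon flux per second by IVIS imaging following D-luciferin, vehicle control 0.1% DMSO.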

Structure (SMILES)	cell viability (HCI01)	cell viability (HCI03)	cell viability (HCI09)	cell viability (HCI11)	cell viability (HCI13)	cell viability (HCI16)	cell viability (UCD52)	cell viability (WHIM2)	cell viability (WHIM30)
CCCNCC(O)COc1ccccc1C(=O)CCc1ccccc1.Cl (stereo not drawn) [Propafenone HCl]	90.3 ± 6.7	119	96 ± 14	87.2	95.3 ± 7	101	76.9 ± 7.8	86.9 ± 20	115 ± 6.6
CCN(CC)CC(=O)Nc1c(C)cccc1C [Lidocaine]	107 ± 5.8	94.4	105 ± 5.4	100	100 ± 3.6	93.9	90.9 ± 16	74.4 ± 18	122 ± 21
O=S(=O)([O-])CCSSCCS(=O)(=O)[O-].[Na+].[Na+] [Dimesna]	111 ± 23	150	97 ± 6.5	103	122 ± 15	124	111 ± 8.6	128 ± 9.9	125 ± 12
C=C[C@@H]1C[N@@]2CC[C@H]1C[C@@H]2[C@H](O)c1ccnc2ccc(OC)cc12 [Quinidine]	89 ± 10	135	102 ± 20	102	122 ± 8.8	123	97.9 ± 2.7	101 ± 11	101 ± 6.2
NCC1CCC(C(=O)O)CC1 (stereo not drawn) [Tranexamic Acid]	118 ± 7.2	116	94.6 ± 25	111	74.8 ± 0.96	102	92.2 ± 5	124 ± 17	111 ± 16
Nc1ccc(C(=O)NCC(=O)[O-])cc1.[Na+] [Sodium 4-amiropparaty Hyalrate]	107.1 ± 0.65	109	122 ± 35	110	112 ± 12	107	91.5 ± 8.8	95.4 ± 6	171 ± 21
Cl.O=C1Cc2cc(CCN3CCN(c4nsc5ccccc45)CC3)c(Cl)cc2N1 [Ziprasidone HCl]	45.7 ± 12	78.6	33.8 ± 21	57.8	45.9 ± 5.8	46.5	130 ± 9.5	38.1 ± 5.7	123 ± 11
COc1cc2ncnc(Nc3ccc(F)c(Cl)c3)c2cc1OCCCN1CCOCC1 [Gefitinib (ZD1839)]	95.6 ± 51	55.3	77.9 ± 22	110	63.3 ± 1.6	94.8	52.2 ± 1.3	47.8 ± 2.2	128.3 ± 1.1
Cc1onc(-c2ccccc2Cl)c1C(=O)NC1C(=O)N2C1SC(C)(C)C2C(=O)[O-].O.[Na+] (stereo not drawn) [Cloxacillin Sodium]	141 ± 32	176	161 ± 95	134	191 ± 2.4	–	154 ± 38	132 ± 37	199 ± 20
OC(CCCN1CCCCC1)(c1ccccc1)c1ccccc1 [Diphenidol HCl]	117 ± 19	139	107 ± 12	82.5	88.1 ± 2.6	118	101 ± 25	108 ± 9.6	113 ± 11
O=c1[nH]c(=O)n(C2CC(O)C(CO)O2)cc1C(F)(F)F (stereo not drawn) [Triflurdine (Viroptic)]	123 ± 1.4	132	137 ± 70	111	147 ± 24	97.1	116 ± 1.5	87.8 ± 36	132 ± 15
